# Source: the supplement of paper PMC6555819
# Experiments:
# Experiment in all cases: PBM binding z-score (relative to random genomic background probes); higher = stronger binding; sequences stand for … in GC…GCGATTGACAGCGTAGAATGAAGG
# [1] = test system: RARb homodimer (NR concentration 270 nM)
# Procedure, shortened: (§1)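 On custom Agilent 4×180K arrays, double-stranded probes with 34-nt variable regions carried direct-repeat seeds, single-nucleotide variants, half-site ablations or random human genomic background. Ligand-free nuclear receptor dimers were applied for 1 h, and binding was read with antibodies against each partner (one per run). Binding z-scores come from regression-normalized fluorescence, with the random background probes as reference.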
# [2] = test system: RARg:RXRa (NR concentration 270 nM, RXRa partner concentration 90 nM)
# Procedure, shortened: as §1
# [3] = test system: RARg homodimer (NR concentration 270 nM)
# Procedure, shortened: as §1
# [4] = test system: RXRa DBDmut IVT, anti-RXR (DBD mutation: RXRa K156A/R161A, NR concentration 90 nM)
# Procedure, shortened: as §1
# [5] = test system: RXRa homodimer (NR concentration 180 nM)
# Procedure, shortened: as §1
# [6] = test system: THRa:RXRa (NR concentration 90 nM, RXRa partner concentration 90 nM)
# Procedure, shortened: as §1
# [7] = test system: THRa homodimer (NR concentration 90 nM)
# Procedure, shortened: as §1
# [8] = test system: VDR homodimer (NR concentration 270 nM)
# Procedure, shortened: as §1
sequence,measurement,setting,value
CCTAGTAGGTTATGGGGCATTCAGGCAACGGTGA,PBM binding z-score,[1],0.8
same,PBM binding z-score,[2],0.878
same,PBM binding z-score,[3],0.852
same,PBM binding z-score,[4],-0.581
same,PBM binding z-score,[5],0.835
same,PBM binding z-score,[6],0.719
same,PBM binding z-score,[7],0.289
same,PBM binding z-score,[8],0.0809
CAAGCTAGGTCAAAGGTCAAAGTCGAGCCAACCA,PBM binding z-score,[1],5.17
same,PBM binding z-score,[2],9.17
same,PBM binding z-score,[3],8.1
same,PBM binding z-score,[4],3.05
same,PBM binding z-score,[5],10.6
same,PBM binding z-score,[6],4.96
same,PBM binding z-score,[7],1.45
same,PBM binding z-score,[8],3.39
CGAACTAGGTCAACGGACAGTGAAAGGCGACGTA,PBM binding z-score,[1],2.82
same,PBM binding z-score,[2],4.11
same,PBM binding z-score,[3],4.8
same,PBM binding z-score,[4],1.34
same,PBM binding z-score,[5],3.39
same,PBM binding z-score,[6],2.36
same,PBM binding z-score,[7],0.45
same,PBM binding z-score,[8],0.394
CGTCCAAGGTCAGAGAGGTCACTGAATGCCGAGT,PBM binding z-score,[1],5.89
same,PBM binding z-score,[2],7.04
same,PBM binding z-score,[3],7.93
same,PBM binding z-score,[4],3.39
same,PBM binding z-score,[5],6.93
same,PBM binding z-score,[6],4.71
same,PBM binding z-score,[7],3.53
same,PBM binding z-score,[8],6.07
ATCGAAAGGTCGACGAGTTGAGTATACACCGTTT,PBM binding z-score,[1],2.63
same,PBM binding z-score,[2],3.88
same,PBM binding z-score,[3],4.05
same,PBM binding z-score,[4],1.46
same,PBM binding z-score,[5],4.2
same,PBM binding z-score,[6],2.24
same,PBM binding z-score,[7],-0.136
same,PBM binding z-score,[8],2.1
CTATTTAGGTTAAGGGGGTCATTCAGTTTGAAAG,PBM binding z-score,[1],3.95
same,PBM binding z-score,[2],5.19
same,PBM binding z-score,[3],4.01
same,PBM binding z-score,[4],2.74
same,PBM binding z-score,[5],5.73
same,PBM binding z-score,[6],4.05
same,PBM binding z-score,[7],2.07
same,PBM binding z-score,[8],6.2
CGTCAAAGTTCAACTAAGGTAACTTAAAGCACGC,PBM binding z-score,[1],4.27
same,PBM binding z-score,[2],5.75
same,PBM binding z-score,[3],6.52
same,PBM binding z-score,[4],4.71
same,PBM binding z-score,[5],4.83
same,PBM binding z-score,[6],5.38
same,PBM binding z-score,[7],1.52
same,PBM binding z-score,[8],4.08
